Results on 30 compounds are retold here after PubChem BioAssay (NCATS).

Results filed as inconclusive are left out. Unmarked numbers belong to inactive results. Active and inactive are the calls of the source. Calls come from the whole dose curve; as a rule, active = well fitted inhibition curve with a large enough effect; inconclusive = small, poorly fitted or top-dose-only effect; inactive = no such curve, though single readings can be large or run the other way.
Potency is the fitted concentration of half-maximal effect.

The nature of the test: qHTS to identify inhibitors of the type 1 interferon - major histocompatibility complex class I in skeletal muscle: primary screen against the NCATS Mechanism Interrogation Plate v5.0 (MIPE) Libary (AID 1347411).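 For activity change, negative = inhibition: plate controls were vehicle for no effect and reference inhibitor for full effect.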 Note: nearly all actives have a fitted effect of over 65% in size. To be noted: iHSKM cells + IFN-b, HiBiT-tagged MHC-I luminescence, 24 h; series mostly up to 45.8 µM; activity change, negative = inhibition: at the top concentration. A digest of the protocol: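 IFN-beta-driven (4 ng/ml) HLA-B-HiBit expression in CRISPR-tagged C25cl48 myoblasts; compounds 11-pt, 1:3, max 46 uM, 24 hr exposure; lytic NanoLuc complementation luminescence.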
In the case of `O=C(NCCCCN1CCOCC1)c1cc2ccccc2o1`, the “activity change, negative = inhibition” value is 2.12%. Regarding `C=CC(=O)Nc1cccc(Sc2nc(Nc3ccc(N4CCN(C)CC4)cc3)ncc2Cl)c1`, the Potency is 13.1 µM (active). Turning to `COc1ccc(Cn2ccc3ccc(C(=O)NO)cc32)cc1`, the “activity change, negative = inhibition” value was -1.33%. Regarding `O=C(O)C1=CC(O)C(O)[C@H](O)C1` (stereo not given in full), the “activity change, negative = inhibition” value was -10.8%. As to `CNc1nc(Nc2ccc(C(=O)N3CCOCC3)cc2OC)ncc1Cl`, the “activity change, negative = inhibition” value is -8.06%. On the same count and under the same terms, for `COc1nccc(-c2c(-c3ccc(F)cc3)ncn2C2CCC(O)CC2)n1` (stereo not given) the value was -14.3%; for `CN1CCN(c2ncc(-c3cc(Cl)cc(Cl)c3Cl)c(N)n2)CC1`, -12.1%; for `CC(NCCc1ccc(O)cc1)C(O)c1ccc(O)cc1` (stereo not given), 4.81%. Regarding `NCc1c[nH]c(=S)n1[C@H]1CCc2c(F)cc(F)cc2C1`, the “activity change, negative = inhibition” value was -2.87%. Turning to `CCCCC(C)(C)[C@H](O)C=C[C@H]1[C@H](O)CC(=O)[C@H]1CC=CCCCC(=O)O`, the “activity change, negative = inhibition” value was -72.3%.

As to `COc1ccc(CCC(=O)Nc2nc3ccc(Cl)cc3s2)cc1OC`, the “activity change, negative = inhibition” value was -25.2%. Consider `OC1CCC(Nc2ncc3nc(Nc4c(F)cc(F)cc4F)n([C@@H]4CCOC4)c3n2)CC1` (stereo not given in full), for which the “activity change, negative = inhibition” value was -11%. On to `Cc1cc(C(C)Nc2ccccc2)c2nc(N3CCOCC3)cc(=O)n2c1` (stereo not given), for which the “activity change, negative = inhibition” value was -27%. `c1ccc(-c2oc3ncnc(NC[C@@H]4CCCO4)c3c2-c2ccccc2)cc1`: the “activity change, negative = inhibition” value is -39.7%.

For `Cc1cn([C@@H]2C[C@@H](O)[C@H](CO)O2)c(=O)[nH]c1=O`, the “activity change, negative = inhibition” value was -1.6%. With `Cn1cc(-c2ccc3nnc(Sc4ccc5ncccc5c4)n3n2)cn1`, the “activity change, negative = inhibition” value is -28.5%. For `C#CCN(C)CC1=Cc2ccccc2Oc2ccccc21`, the “activity change, negative = inhibition” value was -12.3%. Turning to `CC(C)[C@H](O)C(=O)N[C@@H](C)C(=O)N[C@@H]1C(=O)N(C)CCc2ccccc21`, the “activity change, negative = inhibition” value was -12.1%.

As for `CC(C)C[C@@H](N)[C@H](O)C(=O)N[C@H](C(=O)N[C@H](C(=O)N[C@@H](CC(=O)O)C(=O)O)C(C)C)C(C)C`, the “activity change, negative = inhibition” value was 8.43%. Still for that read-out and setting: for `COC(=O)N1CCN(Cc2cccc(NC(=O)Nc3ccc(C)nc3)c2F)CC1` the value was -9.33%; for `CC(C)(CO)[C@@H](O)C(=O)NCCC(=O)O`, -4.35%. With `CCN(CCO)CCCOc1ccc2c(Nc3cc(CC(=O)Nc4cccc(F)c4)[nH]n3)ncnc2c1`, the “activity change, negative = inhibition” value was -5.24%. Still for that read-out and setting: the result for `Nc1ccn([C@@H]2O[C@H](CO)[C@@H](O)[C@H]2O)c(=O)n1` reads 3.96%; that for `Cc1ccccc1C(C(=O)NC1CCCCC1)N(C(=O)CNc1ccc(C#N)cc1)c1cccc(F)c1` (stereo not given), -2.15%. Still for that read-out and setting: for `COc1cc(F)c(C(C)C)cc1-c1ccc(C(F)(F)F)cc1CN1C(=O)O[C@H](c2cc(C(F)(F)F)cc(C(F)(F)F)c2)[C@@H]1C` the value was 11.5%. Turning to `CC(C)Oc1cc(Nc2nc(N[C@@H](C)c3ccc(F)cn3)ncc2Cl)[nH]n1`, the Potency is 1.65 µM (active).

Consider `O=C(CO)N1CCC(c2[nH]nc(-c3ccc(Cl)cc3)c2-c2ccncn2)CC1`, for which the “activity change, negative = inhibition” value is -13.3%.

Consider `O=[N+]([O-])c1ccc(Nc2ccccc2-c2ccccc2)c2nonc12`, for which the Potency is 26.2 µM (active). Take `CCOC(=O)N1c2ccc(C(F)(F)F)cc2[C@@H](N(Cc2cc(C(F)(F)F)cc(C(F)(F)F)c2)C(=O)OC)C[C@H]1CC`: the “activity change, negative = inhibition” value is 14.2%.

As for `COc1ccc2c(c1)c(C1=C(c3c[nH]c4ccccc34)C(=O)NC1=O)cn2CCCN(C)C`, the Potency is 20.8 µM (active).
